In the supplement of paper PMC11417369:
In all, about 25,000 sequences were measured (“ln(normalized median fluorescence intensity)”: median about 7.1, highest 2% from about 10 on). The list comes from a sample in which the highest values are over-represented; it also holds similar and randomly drawn sequences.

system: PfSIP2 AP2 domain 1 (GST-tagged); test: gcPBM binding intensity (ln(normalized median fluorescence intensity)); higher = stronger DNA binding
Outline: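 Binding intensity is defined as the maximum Masliner-normalised natural-log median intensity across replicate spots for either probe orientation. It was measured on an Agilent 4 × 180k array of primer-extended double-stranded 36-bp intergenic genomic probes and negative controls, to which GST-tagged P. falciparum DNA-binding domains made in E. coli were applied for 1 h in 1× PBS with 1% milk, 0.2 mg/ml BSA, 0.5% salmon testes DNA and 0.03% Triton X-100. Detection was by Alexa488 anti-GST antibody and scanning at 488 nm.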

Sequence | gcPBM binding intensity (ln)
ATCATTTGCATACGCACACACACATAAAAAGAAAAA [CACACA_site355] | 7.54
TGAAATTTTATTAATGTGCACATATATTTATTGTTC | 8.56
TTTGATTTTAATGTGTGTACACATTTATTTATATAA [XGTACX_site4806] | 7.74
TTTAAATACAGACATACACACATACACAGACATATA [CACACA_site4460] | 6.97
TATATATTTATTAAATGTACATAACAAAAATGGTAT [XGTACX_site3577] | 7.41
AAAGAACAAATAAAACATAAAATAATATATATAGAT [CACACA_negctrl_site1764] | 7.02
TAAATATGCTCACAGATGCACTAACACATTTTTATA [GTGCAC_site9997] | 8.14
ACTAATAATTTGTCGGTGCATAAAATTATTTTTATT [GTGCAC_site9840] | 10.7
AAACATTTATCAATGAATCTTTTAATAAGTGTAAAG [XGTACX_negctrl_site80] | 6.79
AAATAACAAAAGAAGGTGCTCATAAAAATTCATACA [GTGCAC_site9864] | 8.23
AAAAAAAAAAAAAATAGTACAATACCCAAATATAAC [XGTACX_site6684] | 7.3
TTTTTTTTTTTTTTTTTTTTTTTTTTATGATATATA [GTGCAC_negctrl_site365] | 6.82
TATTTTATATAAAGGTGTACTTATACAAAAATATAT [XGTACX_site7435] | 7.22
GTTATAAATAAATACACACATACAAAAATATGACGT [CACACA_site1154] | 6.94
TAAATATAACAGAATAATATGTGGATTAATAAATGA [CACACA_negctrl_site438] | 6.81
AACATTATTTTGTGTACACATTCGGTTATATTATAT [CACACA_site5628] | 7.31
AGATCATAATATTATACACACATTATGTATATGTAA [CACACA_site1490] | 6.84
TTTCTAATTTATATCACACACATATAAATATAGTAA [CACACA_site6210] | 7.19
TATATATATTTTATATGTACGTATGGAACAATATGA [XGTACX_site8167] | 7.38
AATATTTACAGACATGCGCACACATAAATAAATAAT [CACACA_site8760] | 8.81

Sequence | gcPBM binding intensity (ln)
TATAAATATACAAACACACATACAAACATATATATA [CACACA_site1120] | 7.27
TATAATAATATTATAGTGCATATTATTTATATATAA [GTGCAC_site9820] | 8.67
AAATTTAACAACTTCAAACACACAATATATATATAT [CACACA_site2092] | 8.91
TCTTAAAATATATAGGTGCAAAAAAAAAAAAAAAAA | 10.6
AATTATATTTAGTATATGCACACTTTATGTTTGTTA [CACACA_site2025] | 7.9
TATATATATATATTCACACATAAAAATAAAATAAAA [CACACA_site4774] | 8.88
ATTATAAAAATATCGTGTACATATTTTTTAAAATAA [XGTACX_site5072] | 7.12
TAAAAATAATTTGCATGTACATAGGTCGATGTATTT [XGTACX_site1357] | 7.08
GCAGCAGCATTTTCAGTGCATTATTATATTGTTCAT [GTGCAC_site9926] | 7.98
ATGTATATATTTACGTGTACATATTCATGTGATATC [XGTACX_site5871] | 7
CTTAATTTAATGAAATGTACATATAAAAATATTATA [XGTACX_site3303] | 7.11
GGTATATTAAAATAGGTGCATAAAACTAAGAGAAAA [GTGCAC_site9781] | 11
ATCGGTAATATTAACACACACATTTATATATATTTA [CACACA_site1084] | 7.2
TATGTTTTATATAAGATGCACTTTTGTTATGCTTCA | 8.55
TACCACATCGGTAAATGTACTTATAAAAAAAAAAAA [XGTACX_site3364] | 6.83
TTATTTTAATTTTTGGTGCATATTCAAGTGTACCTT [GTGCAC_site9791] | 9.68
ATATAAATTTTTTATGAACACACAAATACAGACACT [CACACA_site8848] | 7.37
ATATATTTATTAAGGTGTACAAAAATTATGTTGCAT [XGTACX_site7546] | 7.16
TACAAACAATTAAACAAACACACATATACATGTATA [CACACA_site2061] | 6.92
ATATTTTTATATGAGGTGCATATAATGACAATTAAG | 10.6

Sequence | gcPBM binding intensity (ln)
AAATTGAGACAACAGGTGCATATAAATATACAGTGT [GTGCAC_site9634] | 10.6
TAAGAAATTGAGCGCACACATACATCTGTGGGATGG [CACACA_site1548] | 6.71
AAAAATAAAACAATTACACACATAATTTTATTTTTA [CACACA_site928] | 6.86
GCTGAAAGGATAAAGGTGCATATTTTTTAAAAAATT [GTGCAC_site9487] | 11.2
ATGTATATAATATTATGTACATATATGAAATATTTT [XGTACX_site8168] | 7.02
TATAAAAATAAGCACACACACAAATATAGATTTATT [CACACA_site6558] | 6.98
TATGAAAAAATATATACACACATAATAAAGGTATAT [CACACA_site3737] | 6.9
ATATATATATATAGTGCACACTTAAGAATATAAAGA [CACACA_site4771] | 10.2
TTAATAGGTCGAAGTAGTACATAAAAATATATATAT [XGTACX_site5960] | 8.1
AAACAGAATACATATACACACATACAAAAAAGTGCA [CACACA_site8235] | 7.52
TTATATTAGCCGATGGTGCATATATTTATAGGAAAA [GTGCAC_site9518] | 10.1
ATAAATAAATTTATACGTACACATAATATATATATA [XGTACX_site4634] | 8.89
ATTTTCTTTCTATGCACACGCACGTATTTGCACCCA [CACACA_site3350] | 11.9
AAAAAATTATAAAAGTGTACATATATATATATATAT [XGTACX_site154] | 9.3
TAAAAAAAATCATTCACACATATATGAAAAAAAAAA [CACACA_site5546] | 6.72
AATGTAGAAATGGGTGCACACACATATATAATATAT [CACACA_site8799] | 11.7
AAATATAAAGTGCACACACACAAAAAAAGAAAAAAA [CACACA_site6452] | 11.2
GATGAGGACAAACACACACACATAAGTTGATACATA [CACACA_site3424] | 7.27
